Bioassay records (PubChem)
This excerpt belongs to a sample that is enriched for hits.
Rtt109 HAT inh: inhibitors of C. albicans Rtt109/Vps75 HAT, primary screen, biochemical, ThioGlo CoA-SH fluorescence, plate reader; purified Rtt109/Vps75, 4 h; inhibition, % at 34.9 µM; 330,000 tested, 0.16% active;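 active = inhibition of at least 50% in every replicate; inconclusive = best replicate reaches 50% inhibition but some replicates fall short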
Target sequence (Q5AAJ8 whole entry, looked up): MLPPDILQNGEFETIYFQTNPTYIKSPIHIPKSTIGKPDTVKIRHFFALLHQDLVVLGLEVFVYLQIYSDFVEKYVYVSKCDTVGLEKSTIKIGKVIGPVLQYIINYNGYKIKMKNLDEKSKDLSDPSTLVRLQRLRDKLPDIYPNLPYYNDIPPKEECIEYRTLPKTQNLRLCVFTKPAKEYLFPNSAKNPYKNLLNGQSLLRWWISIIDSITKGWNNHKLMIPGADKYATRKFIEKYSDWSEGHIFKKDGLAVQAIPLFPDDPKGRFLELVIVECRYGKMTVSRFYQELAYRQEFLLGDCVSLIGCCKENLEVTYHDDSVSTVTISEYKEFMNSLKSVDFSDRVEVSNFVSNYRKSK
DENV2 CPE rescue: inhibitors of DENV2 cytopathic effect, primary screen, cell-based, plate reader, single concentration. DENV2-infected cells, cytopathic effect rescue. CPE inhibition, % at 9.99 µM. 350,000 tested, 1.7% active. AID 651640, 2012; in the data active = CPE inhibition above about 20%, passing the limit was not always enough; inconclusive = no clear call, values can overlap the other calls; tested in BHK-21 cells
Glyco luc inh: increase of ERlucT glycosylation luciferase signal, primary screen, N-linked glycosylation inhibitor project, D54 ERlucT cells, luminescence, set 2. 360,000 tested, 0.23% active. D54 ERlucT glycosylation luciferase reporter, 24 h; percent of 100 nM tunicamycin response. AID 588692, 2011. reporter increase, % at 12.5 µM;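 active = mean luciferase reporter signal, scaled so untreated is 0 and the glycosylation-blocking control 100, at or above a set limit in every replicate; inconclusive = mean reaches the limit but not every replicate does; inactive = mean below the limit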;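 note: luciferase carries N-glycosylation sites so blocking glycosylation raises the light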
PglD DTNB: C. jejuni PglD acetyltransferase inhibitors, primary screen, biochemical, DTNB colorimetric, single point; purified PglD enzyme, DTNB colorimetric CoA detection; UDP-N-acetylbacillosamine N-acetyltransferase PglD (Campylobacter jejuni); inhibition, % at 12.5 µM; 360,000 tested, 0.098% active; in the data active = inhibition above about 16%, passing the limit was not always enough; inconclusive = no clear call, values can overlap the other calls
Large screens that a line does not name were inactive.

O=C(O)c1ccc[n+](Cc2ccc([N+](=O)[O-])cc2)c1	none (no result: Rtt109 HAT inh)
CCN(C[C@H]1[C@@H](c2ccccc2)[C@H](CO)N1CC1CC1)C(=O)c1ccccn1	DENV2 CPE rescue 24.8 (no result: Rtt109 HAT inh, Glyco luc inh)
COc1ccc(NC(=O)CSc2n[nH]c(-c3ccco3)n2)cc1	none
C[C@H]1CN([C@@H](C)CO)S(=O)(=O)c2ccc(C3=CCCC3)cc2O[C@H]1CN(C)C(=O)c1ccccn1	none (no result: Rtt109 HAT inh, Glyco luc inh)
Cc1ccc2c(c1)COc1c3ccc(C(=O)N[C@@H](CO)C(C)C)cc3nn1-2	none
COCC(=O)N1CCC2(CC1)CN(Cc1cc(F)ccc1F)[C@H](CO)c1c2c2ccc(OC)cc2n1C	none (no result: Rtt109 HAT inh, Glyco luc inh, PglD DTNB)
CC(=O)C1=C(O)C(=O)N(CCc2ccccc2)C1c1ccccc1[N+](=O)[O-] (stereo not drawn)	DENV2 CPE rescue 31 (no result: PglD DTNB)
C=CCc1ccc(OCCCNCc2ccccc2)c(OC)c1	DENV2 CPE rescue 43
CCCC#Cc1cnc2c(c1)C(=O)N([C@H](C)CO)C[C@@H](C)[C@H](CN(C)Cc1ccncc1)O2	none (no result: Rtt109 HAT inh, Glyco luc inh)
Cc1noc(C)c1NC(=O)N(C)C[C@@H]1OCCCC[C@H](C)Oc2ccc(NS(=O)(=O)c3cccs3)cc2C(=O)N([C@@H](C)CO)C[C@H]1C	DENV2 CPE rescue 22.5 (no result: Rtt109 HAT inh, Glyco luc inh)
CN(C)c1ccc2c(c1)[C@@H]1C[C@H](CC(=O)NCC3CC3)O[C@H](CO)[C@@H]1O2	none (no result: Rtt109 HAT inh, Glyco luc inh)
CCC(=O)N(C)C[C@@H]1Oc2ncc(/C=C/c3ccccc3)cc2C(=O)N([C@H](C)CO)C[C@H]1C	none (no result: Rtt109 HAT inh, Glyco luc inh)
CO[C@@H](CN(C)C(=O)c1ccccc1F)[C@@H](C)CN([C@H](C)CO)S(=O)(=O)c1ccc(Cl)cc1	none (no result: Rtt109 HAT inh, Glyco luc inh)
c1ccc(NC2=NCCN2CC2CCC2)cc1	none
CCCC(=O)Nc1ccc2c(c1)OC[C@@H](C)N(Cc1ccccn1)C[C@H](C)[C@H](OC)CN(C)C2=O	none (no result: Rtt109 HAT inh, Glyco luc inh)
COc1ccccc1N(CC(=O)NCCSc1ccccc1)S(=O)(=O)c1ccccc1	none
C[C@@H]1CCCCO[C@H](CN(C)C(=O)NC2CCCCC2)[C@H](C)CN([C@@H](C)CO)C(=O)c2cc(NC(=O)Cc3ccccc3)ccc2O1	none (no result: Rtt109 HAT inh, Glyco luc inh)
C[C@H](CO)N1C[C@H](C)[C@H](CN(C)S(=O)(=O)c2cccs2)OCCCC[C@H](C)Oc2ccc(NS(=O)(=O)c3ccc(F)cc3)cc2C1=O	DENV2 CPE rescue 30.9 (no result: Rtt109 HAT inh, Glyco luc inh)
CC(C)NC(=O)Nc1ccc2c(c1)C(=O)N([C@H](C)CO)C[C@@H](C)[C@H](CN(C)Cc1ccccc1)O2	DENV2 CPE rescue 42.8 (no result: Rtt109 HAT inh, Glyco luc inh)
O=C(Cc1ccccc1)N1CC[C@H]2[C@H](CO)Nc3ccc(-c4ccccc4)cc3[C@H]21	none (no result: Rtt109 HAT inh, Glyco luc inh)
CC(C)CC#Cc1ccc2c(c1)O[C@H](CN(C)C(=O)Nc1ccccc1F)[C@@H](C)CN([C@H](C)CO)S2(=O)=O	none (no result: Rtt109 HAT inh, Glyco luc inh)
CC(C)OC(=O)c1ccc(NCc2cc(O)ccc2O)cc1	DENV2 CPE rescue 51 (no result: PglD DTNB)
C[C@@H]1CN([C@@H](C)CO)C(=O)c2cc(NC(=O)Nc3cccc4ccccc34)ccc2O[C@@H](C)CCCCO[C@H]1CN(C)CC1CCCCC1	DENV2 CPE rescue 28 (no result: Rtt109 HAT inh, Glyco luc inh)
O=C(CSc1n[nH]c(-c2ccco2)n1)Nc1ccc(Br)cc1	DENV2 CPE rescue 30
CCOC(=O)c1c(SCCN2CCCCC2)n(-c2ccccc2)c(=S)n(-c2ccccc2)c1=O	DENV2 CPE rescue 22.5 (no result: PglD DTNB)
CC(C)(C(=O)N1CCC1(C)C(=O)NS(=O)(=O)c1cccc(F)c1)c1ccccc1 (stereo not drawn)	none (no result: Rtt109 HAT inh)
C[C@H](O)C#Cc1ccc2c(c1)O[C@H](CN(C)Cc1ccccn1)[C@H](C)CN([C@@H](C)CO)S2(=O)=O	none (no result: Rtt109 HAT inh, Glyco luc inh)
CCC(/C=C1\Sc2ccc(OC)cc2N1CC)=C\c1sc2ccc(OC)cc2[n+]1CCCS(=O)(=O)[O-]	Rtt109 HAT inh inconclusive
CCc1cn(C2CC(O)C(CO)O2)c(=O)[nH]c1=O (stereo not drawn)	none
CCCNC(=O)N(C)C[C@@H]1Oc2cc(C#CCC(C)C)ccc2S(=O)(=O)N([C@@H](C)CO)C[C@@H]1C	none (no result: Rtt109 HAT inh, Glyco luc inh)
CCCNC(=O)[C@@H]1[C@@H](CO)[C@@H]2Cn3c(cccc3=O)[C@@H]2N1CC1CCCC1	none (no result: Rtt109 HAT inh, Glyco luc inh, PglD DTNB)
CC(C)CC#Cc1ccc2c(c1)O[C@H](CN(C)Cc1cncnc1)[C@@H](C)CN([C@H](C)CO)S2(=O)=O	DENV2 CPE rescue 58.2 (no result: Rtt109 HAT inh, Glyco luc inh)
CC(C)CC(NC(=O)c1ccc(Cl)cc1)C(=O)OCC(=O)c1ccc2c(c1)NC(=O)CO2 (stereo not drawn)	Glyco luc inh 60.2 (no result: DENV2 CPE rescue)
COc1ccc(N2CCN(CC(O)COc3ccc(F)cc3)CC2)cc1 (stereo not drawn)	DENV2 CPE rescue 51.9
O=C(NCCN1CCCC1)C1CCC(=O)N(CCCN2CCOCC2)C1 (stereo not drawn)	DENV2 CPE rescue 35.2
O=C(C[C@@H]1CC[C@H](NC(=O)c2ccc(F)cc2)[C@@H](CO)O1)NCc1ccncn1	none (no result: Rtt109 HAT inh, Glyco luc inh)
CCC(C)Sc1ccc(-c2nc3ccc(C)cn3c2NC2CCCCC2)cc1 (stereo not drawn)	none (no result: DENV2 CPE rescue)
CC(C)CC#Cc1ccc2c(c1)O[C@@H](CN(C)C(=O)c1cnccn1)[C@@H](C)CN([C@@H](C)CO)S2(=O)=O	DENV2 CPE rescue 36.4 (no result: Rtt109 HAT inh, Glyco luc inh)
C[C@@H]1CN([C@H](C)CO)C(=O)c2cc(NS(=O)(=O)c3ccc(Cl)cc3)ccc2O[C@@H](C)CCCCO[C@@H]1CN(C)C(=O)CCCN(C)C	DENV2 CPE rescue 22.4 (no result: Rtt109 HAT inh, Glyco luc inh)
COc1ccc(S(=O)(=O)Nc2ccc3c(c2)C(=O)N([C@H](C)CO)C[C@H](C)[C@H](CN(C)C(=O)CCCN(C)C)OCCCC[C@@H](C)O3)cc1	none (no result: Rtt109 HAT inh, Glyco luc inh)
CCOc1ccc(N2C(=O)CC(Sc3ccccc3C(=O)O)C2=O)c([N+](=O)[O-])c1 (stereo not drawn)	Rtt109 HAT inh 65.4 (no result: PglD DTNB)
CCCC(=O)Nc1ccc2c(c1)OC[C@@H](C)N(Cc1ccccn1)C[C@H](C)[C@@H](OC)CN(C)C2=O	DENV2 CPE rescue 63.6 (no result: Rtt109 HAT inh, Glyco luc inh)
CN(C)S(=O)(=O)c1ccc(Cl)c(NC(=O)CSc2nc3c(cc2C#N)C(=O)CC(C)(C)C3)c1	DENV2 CPE rescue 30.8
CO[C@@H]1CN(C)C(=O)c2cc(NC(C)=O)ccc2OC[C@@H](C)N(C(=O)CC2CC2)C[C@H]1C	DENV2 CPE rescue 27 (no result: Rtt109 HAT inh, Glyco luc inh)
CCC(/C=C1\Sc2ccc(OC)cc2N1CCO)=C\c1sc2ccc(OC)cc2[n+]1CCO	Rtt109 HAT inh 114
COc1ccc(C(=O)Nc2ccc3c(c2)OC[C@@H](C)N(Cc2cocn2)C[C@@H](C)[C@@H](OC)CN(C)C3=O)cc1	none (no result: Rtt109 HAT inh, Glyco luc inh)
CCCC#Cc1cnc2c(c1)C(=O)N([C@H](C)CO)C[C@H](C)[C@H](CN(C)C(=O)C1CCC1)O2	DENV2 CPE rescue 23.0 (no result: Rtt109 HAT inh, Glyco luc inh)
C[C@@H](CO)NC(=O)c1ccc2c3n(nc2c1)-c1ccccc1CO3	DENV2 CPE rescue 40
CC(C)NC(=O)N(C)C[C@@H]1Oc2ncc(-c3cccc(F)c3)cc2C(=O)N([C@H](C)CO)C[C@@H]1C	none (no result: Rtt109 HAT inh, Glyco luc inh)
CN(Cc1nccs1)C(=O)c1ccc(OC2CCN(Cc3ccccn3)CC2)cc1	DENV2 CPE rescue 41.8
CC(C)NC(=O)Nc1ccc2c(c1)CC(=O)N([C@H](C)CO)C[C@@H](C)[C@@H](CN(C)Cc1ccc(C(=O)O)cc1)O2	DENV2 CPE rescue 68 (no result: Rtt109 HAT inh, Glyco luc inh)
